The results in this text go back to PubChem BioAssay (NCI).

Assay [1] is described as follows: NCI Yeast Anticancer Drug Screen. Data for the rad50 strain (AID 155).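 Further: 0% = growth of vehicle-only cultures of the same strain.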 The following applies: S. cerevisiae rad50 strain growth inhibition; at 50.0 µM; active compounds read high. A digest of the protocol:
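A DNA repair-deficient yeast mutant serves as the test organism; compound-induced growth inhibition is calculated against vehicle-treated cells.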

The nature of assay [2]: NCI Yeast Anticancer Drug Screen. Data for the mec2-1 strain (AID 157). Conditions: S. cerevisiae mec2-1 strain, at 50.0 µM, active compounds read high. Summed up:
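Cells of the genetically defined mec2-1 yeast strain are incubated with test compound. Inhibition of growth is calculated against vehicle-treated controls.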

Assay [3] is described as follows: NCI Yeast Anticancer Drug Screen. Data for the sgs1 mgt1 strain (AID 161).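 Further: 0% = growth of cultures given vehicle only.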 Conditions: S. cerevisiae sgs1 mgt1 strain, at 50.0 µM, active compounds read high. Summed up: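 Inhibition of yeast growth, normalised to vehicle-treated controls, is reported for a strain bearing genetic alterations in DNA damage repair.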
Assay [4] in a line: NCI Yeast Anticancer Drug Screen. Data for the cln2 rad14 strain (AID 165).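 Further: 0% = growth equal to vehicle treated cultures.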 The following applies: S. cerevisiae cln2 rad14 strain, at 50.0 µM, active compounds read high. Summed up:
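The screen exposed genetically defined yeast (cln2 rad14) to test compounds and scored growth inhibition relative to vehicle-treated controls.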

The nature of assay [5]: NCI Yeast Anticancer Drug Screen. Data for the bub3 strain (AID 167). The following applies: S. cerevisiae bub3 mutant strain, at 50.0 µM, active compounds read high. A digest of the protocol: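 Inhibition values come from growth of compound-treated mutant yeast normalised to vehicle-treated controls.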
A short description of assay [6]: NCI Yeast Anticancer Drug Screen. Data for the mlh1 rad18 strain (AID 175). The following applies: S. cerevisiae mlh1 rad18 strain growth inhibition; at 50.0 µM; active compounds read high. A digest of the protocol: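 Compound-treated yeast growth, normalised to vehicle controls. Strain bears defined DNA repair mutations.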

SMILES strings stand for the structures. About 79,000 compounds went through this panel and 15% of them were active in at least one assay; those are over-represented in the sample as a whole. Values without a mark were called inactive. Active and inactive are the calls of the source. No stated cut-off is given here; in the data, active means growth inhibition above about 70%; inactive means the rest.

Consider `N#Cc1ccc(-c2nc3ccc(Cl)cc3[nH]2)cc1`, for which the growth inhibition is -47.9% in assay [1]; -31% in assay [2]; -13.7% in assay [3]; 6.7% in assay [4]; -30.9% in assay [5]; -21.9% in assay [6].
On to `CC(=O)Nc1ccc(NC(=O)Nc2cccc(C(C)=O)c2)cc1`, for which the growth inhibition in assay [1] was 7.3%; in assay [2], 27.2%; in assay [3], 9.35%; in assay [4] it was 0.3%; in assay [5], 22.6%; in assay [6], 28.6%.
As for `CN(C)Cn1c2ccccc2c2ccccc21`, the growth inhibition in assay [1] is -2.05%; in assay [2] it was -1.1%; in assay [3], 3.9%; in assay [4] it was 0.1%; in assay [5], -0.8%; in assay [6] it was -12.4%.
For the molecule `CCN(CC)CCOc1ccc(/C=C(\C#N)c2ccc(OCCN(CC)CC)cc2)cc1`, the growth inhibition in assay [1] was 56.5%; in assay [2] it was 28.6%; in assay [3] it was 30.4%; in assay [4], 56%; in assay [5], 24.1%; in assay [6] it was 18%.
Take `NC(CCOCCP(=O)(O)CCOCCC(N)C(=O)O)C(=O)O` (stereo unspecified): the growth inhibition in assay [1] was -42%; in assay [2], -20.8%; in assay [3], -27.1%; in assay [4] it was -4.5%; in assay [5], -8.95%; in assay [6] it was -8.75%.
With `Cc1[nH]c2ccccc2c1C(c1ccccc1O)c1c(C)[nH]c2ccccc12`, the growth inhibition in assay [1] is 20.6%; in assay [2], 23.4%; in assay [3] it was 14.2%; in assay [4], 18.6%; in assay [5], 13.2%; in assay [6], 33.4%.
Take `C/C(=C/c1ccccc1)OC(=O)c1ccccc1`: the growth inhibition is 25.7% in assay [1]; 4.55% in assay [2]; 10.8% in assay [3]; -1.85% in assay [4]; 26.4% in assay [5]; 36.2% in assay [6].
Regarding `S=c1[nH]c2ccccc2n2cccc12`, the growth inhibition is 14.9% in assay [1]; -7.15% in assay [2]; 27.4% in assay [3]; 12.8% in assay [4]; -12.3% in assay [5]; 19.2% in assay [6].
On to `O=C(Nc1ccccc1SC(=O)OCc1ccccc1)OCc1ccccc1`, for which the growth inhibition was 30.2% in assay [1]; 4.8% in assay [2]; 11.6% in assay [3]; 38.6% in assay [4]; 1.95% in assay [5]; 1.3% in assay [6].
With `Cc1cc2c(cc1C)[n+](=O)c(C(=O)CC(=O)C(=O)Nc1ccccc1C)c(C)n2[O-]`, the growth inhibition in assay [1] was 37%; in assay [2], 46.5%; in assay [3] it was 3.8%; in assay [4] it was 30.4%; in assay [5], 47.3%; in assay [6], 9.3%.
Regarding `Cc1cccc(C)c1NC(=O)C(=O)C(C#N)c1ccccc1Cl` (stereo unspecified), the growth inhibition in assay [1] is -13.2%; in assay [2], -47.7%; in assay [3], -10.8%; in assay [4] it was -1.1%; in assay [5] it was 4.85%; in assay [6] it was -11.5%.
Regarding `CN(C)C(CO)(CO)CO`, the growth inhibition is 15.3% in assay [1]; -7.5% in assay [2]; 3% in assay [3]; -0.75% in assay [4]; 3.3% in assay [5]; 2.3% in assay [6].
`N#CSCC(=O)CCC(=O)O`: the growth inhibition in assay [1] was -2.75%; in assay [2], 0.7%; in assay [3], -8.8%; in assay [4] it was -15%; in assay [5], 3.75%; in assay [6], -1.1%.
As to `CCOC(=O)c1c(-c2ccc(OC)cc2)c(C#N)c(=S)n(C2OC(CO)C(O)C(O)C2O)c1-c1ccccc1` (stereo unspecified), the growth inhibition in assay [1] is 6.7%; in assay [2], -29%; in assay [3] it was -20%; in assay [4], -11.6%; in assay [5], -12.4%; in assay [6], 2.95%.
`CC(C)C(=O)Oc1cc2c(=O)oc3c(OC(=O)C(C)C)c(OC(=O)C(C)C)cc4c(=O)oc(c1OC(=O)C(C)C)c2c34`: the growth inhibition is 40.1% in assay [1]; 12.6% in assay [2]; 25.6% in assay [3]; 13.7% in assay [4]; 31.6% in assay [5]; 48.5% in assay [6].
With `Nc1ncnc(N2CCOCC2)n1`, the growth inhibition in assay [1] was -28.8%; in assay [2], -41.3%; in assay [3] it was -8.15%; in assay [4], 0.95%; in assay [5], -14.9%; in assay [6], -8.3%.
In the case of `COc1cccc(CC(=O)O)c1OC`, the growth inhibition was 22.9% in assay [1]; -4.75% in assay [2]; -12% in assay [3]; 1.8% in assay [4]; -3.5% in assay [5]; 12.6% in assay [6].
As to `CCC(=O)C12CCCC1=NC(=N)N=C2C1=NC(=N)N=C2CCCC21C(=O)CC` (stereo unspecified), the growth inhibition in assay [1] was -10.3%; in assay [2], 12.4%; in assay [3], -14.2%; in assay [4], 2.75%; in assay [5] it was -1.7%; in assay [6], 5.2%.
For `O=C(O)c1ccccc1SC(Sc1ccccc1C(=O)O)c1cccs1`, the growth inhibition in assay [1] is 12.4%; in assay [2] it was -9.65%; in assay [3], 3.75%; in assay [4], -4.55%; in assay [5], 6.25%; in assay [6], 4%.
As to `CCCCNc1c(C(=O)N2CCCCC2)cnc2c1cnn2CC`, the growth inhibition in assay [1] is -3.15%; in assay [2], 1.8%; in assay [3], 26.2%; in assay [4] it was -13.9%; in assay [5] it was 46.8%; in assay [6] it was 1.05%.
For `O=C1C=C(NCC(c2ccccc2)c2ccccc2)C(=O)c2ncccc21`, the growth inhibition in assay [1] was 33.2%; in assay [2], 24.8%; in assay [3], 43%; in assay [4], 34.9%; in assay [5], 40.9%; in assay [6], 77.8% (active).
